CD11b adhes inh – inhibitors of CD11b/CD18 adhesion to fibrinogen, primary screen, K562 cells, luminescence. inhibition, % at 10 µM. AID 1497, 2009. Integrin beta-2 (Homo sapiens) + Integrin alpha-M (Homo sapiens), P05107+P11215. ATPlite luminescence; Mn2+ added to activate the integrin. actives 0.54% (n = 93,000);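 active = primary inhibition of 50% or more at 10 µM, then 40% or more on retest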
Target sequence (P05107 whole entry, looked up, other chains not shown): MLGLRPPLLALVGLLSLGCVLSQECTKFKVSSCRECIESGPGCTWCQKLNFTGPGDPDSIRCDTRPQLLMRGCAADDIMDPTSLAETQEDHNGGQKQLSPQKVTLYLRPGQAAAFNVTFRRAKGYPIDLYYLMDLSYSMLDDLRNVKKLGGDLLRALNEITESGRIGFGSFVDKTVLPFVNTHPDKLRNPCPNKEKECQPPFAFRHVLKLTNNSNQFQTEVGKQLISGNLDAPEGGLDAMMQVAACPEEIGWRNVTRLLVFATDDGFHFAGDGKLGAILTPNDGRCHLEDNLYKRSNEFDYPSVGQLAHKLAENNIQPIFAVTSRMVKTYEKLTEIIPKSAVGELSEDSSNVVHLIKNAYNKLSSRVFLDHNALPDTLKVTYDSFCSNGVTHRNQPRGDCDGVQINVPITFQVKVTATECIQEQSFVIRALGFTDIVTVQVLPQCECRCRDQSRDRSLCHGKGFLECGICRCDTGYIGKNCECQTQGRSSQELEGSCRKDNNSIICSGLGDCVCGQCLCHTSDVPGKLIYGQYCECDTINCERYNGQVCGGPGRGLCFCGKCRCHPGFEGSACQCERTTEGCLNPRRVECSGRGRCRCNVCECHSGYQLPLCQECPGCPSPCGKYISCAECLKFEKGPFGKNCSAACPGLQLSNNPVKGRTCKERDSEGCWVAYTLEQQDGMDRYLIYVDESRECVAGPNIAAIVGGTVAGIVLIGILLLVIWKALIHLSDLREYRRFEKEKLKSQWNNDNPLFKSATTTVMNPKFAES
CYP2C9 inhib – blockers of cytochrome P450 2C9 activity – biochemical, luminescence, ADME assay, primary screen | inhibition, % at 5 µM | CYP2C9 Supersomes, luciferin-H conversion | actives 20% (n = 96,000) | AID 777, 2007 | P11712;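 active = blocking of liver enzyme CYP2C9 beyond about 50% at 5 µM, limit read from the data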
Mac1 fbg enh – enhancers of CD11b/CD18 adhesion to fibrinogen, primary screen, K562 cells, luminescence. AID 1499, 2009. ATPlite luminescence. activation, % at 10 µM. actives 0.07% (n = 93,000). Integrin beta-2 (Homo sapiens) + Integrin alpha-M (Homo sapiens), P05107+P11215;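 active = 10 µM primary screen giving 50% or more activity, confirmed by 40% or more on retest at that dose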
CYP2C19 activ – human CYP2C19 activators, primary screen, biochemical, luminescence; Cytochrome P450 2C19 (Homo sapiens), P33261; recombinant CYP2C19, luciferin-H EGE luminescence; stronger effect = higher value; 0 = fully inhibited enzyme, 1 = untreated enzyme; activation factor at 5 µM; 96,000 tested, under 10 active; AID 1025, 2008;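 active = activation factor of at least 2 at 5 µM in the primary screen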;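 note: 0 = wells with 2.5 mM tranylcypromine and 1 = vehicle-only wells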
CYP2C19 inh – blockers of cytochrome P450 2C19 activity – biochemical, luminescence, ADME assay, primary screen; CYP2C19 Supersomes, luciferin-H EGE luminescence, 30 min; inhibition, % at 5 µM; actives 21% (n = 96,000);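 active = CYP2C19 inhibition above a set limit at 5 µM in the primary screen, cut at about 50% in these data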;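 note: plate controls were negative control wells for no effect and 2.5 mM tranylcypromine positive control for full effect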
CYP2C9 act – human CYP2C9 activators, primary screen, biochemical, luminescence. recombinant CYP2C9, luciferin-H conversion; stronger effect = higher value; factor 1 = untreated enzyme, 0 = blocked. actives 1.4% (n = 96,000). activation factor at 5 µM. AID 1024, 2008;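 active = activation factor of 2 or more for CYP2C9 at a 5 µM dose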;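 note: 0 = sulfaphenazole-blocked wells and 1 = vehicle-only wells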
An asterisk follows results filed as active; x = no result shown. Shown are actives, neighbours in structure and some others; about 28% of the full set was active somewhere.

SMILES	CD11b adhes inh	CYP2C9 inhib	Mac1 fbg enh	CYP2C19 activ	CYP2C19 inh	CYP2C9 act
COc1ccc(-n2nc(C(=O)NCC(=O)NCc3ccc(F)cc3)c3ccccc3c2=O)c(OC)c1	x	50.7*	x	0.8	19.7	0.5
COc1ccc2[nH]c(=O)c(CN(Cc3ccc(C)cc3)Cc3nnnn3CC3CCCO3)cc2c1 (stereo unspecified)	9.8	84.3*	1.7	0.4	60.5*	0.2
COc1ccc(Cl)cc1-c1nc(-c2ccncc2)no1	3.2	38.0	-3.7	0.2	78.6*	0.6
Cc1ccc(S(=O)(=O)NNC(=S)Nc2ccccc2)cc1	2.4	35.3	-3.4	0.7	28.2	0.6
Cn1c(CCCCCN)nc2ccccc21	-8.5	63.3*	1.3	0.8	22.6	0.4
Cc1ccc(C)c2[nH]c(=O)c(CCNC(=O)c3ccc(S(=O)(=O)N(C)C)cc3)cc12	-3.0	58.6*	-1.2	0.8	17.1	0.4
COC(=O)C1=CN(CC2CCCO2)C=C(C(=O)OC)C1c1cc(OC)c(OC)c(OC)c1 (stereo unspecified)	-4.4	6.5	1.7	1	0.6	0.9
CC(C)C(=O)NCCn1ccc2ccccc21	x	34.9	x	0.4	57.2*	0.7
Cn1cc(SCC(=O)N2CCCc3ccccc32)c2ccccc21	-16.5	18.0	9.4	0	98.3*	0.8
O=C(CSc1nnc(CCc2ccccc2)n1-c1ccc(Cl)cc1)c1ccccc1	15.6	x	4.8	x	x	x
Cc1ccc2nc(NC(=O)Cn3cc4c(n3)CCCCC4)sc2c1	-8.5	65.7*	3.0	0.7	29.0	0.3
Cc1cc(C(=O)CSc2nc3ccc(Cl)cc3[nH]2)c(C)n1CC1CCCO1 (stereo unspecified)	82.8*	91.7*	-5.9	0	96.0*	0.1
O=C(CN1CCN(c2ncccn2)CC1)NCc1ccccc1	-1.0	91.6*	-2.8	0.4	60.6*	0.1
CC(C)c1cc(C(=O)NCc2cccnc2)no1	-8.3	13.2	-1.5	0.7	26.3	0.9
CCOC(=O)c1cccc(NC(=O)/C(=C\c2ccccc2)NC(=O)c2ccccc2Cl)c1	9.0	56.4*	-5.1	1.1	-5.2	0.4
O=C(COc1ccc(Cl)cc1Br)N1CCN(c2ccccc2)CC1	-2.8	-11.7	-0.5	0.6	44.6	1.1
CCOC(=O)c1cccc(NC(=O)c2cccs2)c1	31.2	62.8*	-2.2	0.5	49.4	0.4
COc1ccc(OC)c(-n2c(=S)[nH]c3cc(C(=O)NCCCN4CCCC4=O)ccc3c2=O)c1	-1.4	10.2	-3.5	1	-1.0	0.9
COc1ccc(CCNC(=O)c2c(O)c3c([nH]c2=O)CCCC3)cc1	4.0	38.1	-1.9	0.8	19.4	0.6
CC1(C)NC(=O)N(CC(O)COc2ccccc2C(=O)N2CCCCC2)C1=O (stereo unspecified)	-14.4	17.4	0.0	0.9	14.0	0.8
CSC1=C(C#N)C(c2ccccc2Cl)C2=C(CCCC2=O)N1 (stereo unspecified)	-4.1	30.1	2.3	0.9	5.3	0.7
CNC(=O)CSCc1c(Cl)cccc1Cl	-5.3	-1.2	3.7	0.9	14.6	1
O=C(NCCc1nc2ccccc2[nH]1)/C(=C/c1ccco1)NC(=O)c1ccc(Br)cc1	3.0	x	0.8	x	x	x
COc1ccc(N2CCN(S(=O)(=O)c3cccs3)CC2)cc1	8.2	35.6	-0.4	0.2	77.4*	0.6
Cc1c(C(=O)Nc2ccncc2)sc2nc(-c3ccccc3)cn12	-44.9	79.2*	14.0	0.5	47.0	0.2
SMILES	CD11b adhes inh	CYP2C9 inhib	Mac1 fbg enh	CYP2C19 activ	CYP2C19 inh	CYP2C9 act
Cc1ccc(-c2csc3nc(C)n(N)c(=O)c23)o1	11.7	20.4	-4.2	0.8	16.8	0.8
O=C(COc1ncnc2ccccc12)N1CCN(S(=O)(=O)c2ccc(Cl)cc2)CC1	7.5	32.8	-1.4	0.9	9.6	0.7
Cc1ccc(NC(=O)CN(c2cc(C)cc(C)c2)S(=O)(=O)c2c(C)noc2C)nc1	-9.1	71.8*	-0.4	0.5	48.1	0.3
Nc1nc2n(n1)C(c1cccs1)CC(c1ccc(Br)cc1)N2 (stereo unspecified)	4.1	27.4	-2.4	0.3	65.9*	0.7
COC(=O)CSc1nnc(-c2ccc3c(c2)OCO3)n1C	x	6.2	x	1	2.9	0.9
CSCC[C@H](NC(=O)OC(C)(C)C)c1nnc(SCC(=O)Nc2ccc(C)cc2C)o1	-26.7	11.4	-1.2	0.7	30.8	0.9
CCCc1n[nH]c2c1C(=O)C(C(=O)OC)C(C)(C)C2 (stereo unspecified)	-4.4	17.0	-1.6	0.1	86.4*	0.8
O=C1c2ccccc2C(=O)N1CCSC(=S)N1CCOCC1	12.1	24.5	0.5	0.5	54.6*	0.8
O=C(COC(=O)[C@@H]1CCCN1S(=O)(=O)c1ccc(Cl)cc1)NC12CC3CC(CC(C3)C1)C2	-9.1	x	10.9	x	x	x
O=C(NCC(=O)N(c1ccccc1F)C(C(=O)NCC1CCCO1)c1ccccc1)c1ccco1 (stereo unspecified)	21.9	-1.5	0.7	0.9	9.9	1
COc1cc(OC)cc(C(C)=O)c1	x	5.4	x	1	-2.1	0.9
CCCn1c(N)c(C(=O)CSc2nnnn2-c2ccc(O)cc2)c(=O)n(C)c1=O	-23.7	-40.6	0.2	0.9	10.1	1.4
COc1ccccc1CNC(=O)CSc1nc(N)c(C#N)c(-c2cccs2)c1C#N	x	-0.9	x	0.9	8.7	1
Cc1[nH]c2ccccc2c1Cc1nnc(SCc2ccccc2)o1	13.1	26.9	14.1	0.3	69.1*	0.7
Cc1ccccc1N1C(=O)C(Cl)=C(N2CCCCCC2)C1=O	-16.9	16.0	-0.1	0.7	28.1	0.8
CN(C(=O)CSc1nnc(Nc2ccccc2)s1)c1c(N)n(Cc2ccccc2)c(=O)[nH]c1=O	7.2	64.1*	-3.9	0.7	25.9	0.4
Nc1ccccc1C(=O)Nc1cccc(C(=O)O)c1	3.2	13.6	-1.3	0.4	59.1*	0.9
Fc1ccc(NC(=S)N2N=CCC2c2ccccc2)cc1 (stereo unspecified)	-13.7	25.6	-1.1	0.4	63.8*	0.7
OC1CCN(C(c2ccc3ncccc3c2)c2nnnn2C2CCCCC2)CC1 (stereo unspecified)	-11.3	-8.4	-0.5	1.1	-14.3	1.1
O=C(CN1CCN(c2ccccn2)CC1)Nc1ccc(Oc2ccccc2)cc1	x	53.0*	x	0.8	22.3	0.5
N#Cc1cc2c(nc1SCC(=O)N1CCOCC1)CCCCC2	-0.6	-34.6	-3.5	1.1	-14.3	1.3

Assay outcomes as filed in PubChem BioAssay.
